The values that follow come from PubChem BioAssay (NCI).

SMILES strings stand for the structures. Where “and” joins values, the source holds several entries; their conditions need not be identical. Equal values may be shown once. Compounds without any hit were thinned out: in the full panel of roughly 83,000, 20% have a hit.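 Cell lines were cultured in 96-well plates, exposed to a single compound concentration, and assessed for percent growth 48 hours later.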 Calls of active or inactive are those of the source. The calls were made as follows: active = growth percent below 10; inactive = the rest.

Some test systems named below: HCT-15 colon; HT29 colon; SNB-75 CNS; SNB-19 CNS; U251 CNS; PC-3 prostate; SK-MEL-5 melanoma; UACC-62 melanoma; LOX IMVI melanoma; SK-MEL-28 melanoma; SK-MEL-2 melanoma; EKVX NSCLC; SN12C renal; UO-31 renal; TK-10 renal; ACHN renal; CAKI-1 renal; A498 renal; CCRF-CEM leukemia; MOLT-4 leukemia.
Common to all, as to experiment: NCI-60 one-dose screen, 48 h (100 = growth as untreated, 0 = no growth, -100 = all killed)
Conditions in all cases: 10 µM unless noted

As to `COc1cc(-c2nn(-c3cccc(NC(=O)CCN4CCN(C)CC4)c3)cc2-c2ccncc2)ccc1Cl`, the growth in the assay on HCT-15 colon was 21.2% (inactive); in the assay with HT29 colon it was -17.4% (active); with SNB-75 CNS it was -5.41% (active); in the assay with SNB-19 CNS it was 44% (inactive); in the assay on U251 CNS it was 21.5% (inactive); in the assay with PC-3 prostate, 14% (inactive). Further, the growth in the assay with SK-MEL-5 melanoma is 8.48% (active); in the assay on UACC-62 melanoma it was 28.2% (inactive); in the assay on LOX IMVI melanoma, -16% (active); with SK-MEL-28 melanoma, 16.9% (inactive); in the assay with SK-MEL-2 melanoma, 2.29% (active); in the assay with EKVX NSCLC, 47.1% (inactive). The growth in the assay with SN12C renal is 33.3% (inactive); in the assay with UO-31 renal, 41.5% (inactive); in the assay on TK-10 renal it was 39.2% (inactive); in the assay with ACHN renal, 51.7% (inactive); in the assay with CAKI-1 renal, 38.7% (inactive); with A498 renal it was 14.1% (inactive). Further, the results for the growth in the assay with CCRF-CEM leukemia and in the assay with MOLT-4 leukemia were 9.08% (active) and 12.7% (inactive), respectively.
Regarding `CCCNNC(=O)/C=C/c1ccc(CNCCc2c(C)[nH]c3ccccc23)cc1`, the growth with HCT-15 colon is 42.8% [2.5 µM] (inactive); in the assay on HT29 colon it was 5.78% [2.5 µM] (active); in the assay on SNB-75 CNS, 56.9% [2.5 µM] (inactive); in the assay on SNB-19 CNS, 28.6% [2.5 µM] (inactive); in the assay with U251 CNS, 8.11% [2.5 µM] (active); in the assay with PC-3 prostate, 31.5% [2.5 µM] (inactive). Moreover, the growth in the assay on SK-MEL-5 melanoma is -13.3% [2.5 µM] (active); with UACC-62 melanoma, -46% [2.5 µM] (active); in the assay with LOX IMVI melanoma, 0.891% [2.5 µM] (active); with SK-MEL-28 melanoma it was 10.1% [2.5 µM] (inactive); in the assay with SK-MEL-2 melanoma, 13.7% [2.5 µM] (inactive); in the assay with EKVX NSCLC, 50.4% [2.5 µM] (inactive). The growth in the assay on SN12C renal is 26.3% [2.5 µM] (inactive); with UO-31 renal, 13.8% [2.5 µM] (inactive); in the assay with TK-10 renal, -16.2% [2.5 µM] (active); in the assay with ACHN renal, -15.4% [2.5 µM] (active); in the assay on CAKI-1 renal it was -4.92% [2.5 µM] (active); with A498 renal it was -37.6% [2.5 µM] (active). In addition, the growth is 27.6% [2.5 µM] (inactive) in the assay on CCRF-CEM leukemia and 13.3% [2.5 µM] (inactive) in the assay with MOLT-4 leukemia.
`COc1c(NC=O)c2c(c([N+](=O)[O-])c1OC)C(=O)OC2`: the growth is 115% (inactive) and 90.4% (inactive) with HCT-15 colon; 102% (inactive) and 112% (inactive) in the assay on HT29 colon; 89.1% (inactive) and 62.6% (inactive) in the assay on SNB-75 CNS; 102% (inactive) and 99.5% (inactive) in the assay with SNB-19 CNS; 99.9% (inactive) and 101% (inactive) in the assay on U251 CNS; 90.7% (inactive) and 102% (inactive) in the assay with PC-3 prostate. Further, the growth with SK-MEL-5 melanoma is 112% (inactive) and 95.4% (inactive); in the assay on UACC-62 melanoma, 104% (inactive) and 93.7% (inactive); in the assay on LOX IMVI melanoma, 103% (inactive); in the assay on SK-MEL-28 melanoma, 111% (inactive) and 103% (inactive); in the assay on SK-MEL-2 melanoma, 107% (inactive) and 120% (inactive); in the assay with EKVX NSCLC, 110% (inactive) and 85.7% (inactive). The growth in the assay with SN12C renal was 92.1% (inactive) and 94.8% (inactive); with UO-31 renal, 80.2% (inactive); with TK-10 renal, 114% (inactive) and 111% (inactive); in the assay with ACHN renal, 130% (inactive) and 112% (inactive); in the assay on CAKI-1 renal, 105% (inactive) and 89.1% (inactive); in the assay on A498 renal, 111% (inactive). Also, the growth with CCRF-CEM leukemia is 91.5% (inactive) and 3.53% (active); in the assay with MOLT-4 leukemia it was 67.9% (inactive) and 115% (inactive).
As to `COc1ccc2c(c1)oc1c(C)c3c(c(C)c12)C(=O)N(Nc1ccccc1)C3=O`, the growth in the assay on HCT-15 colon is 105% (inactive); in the assay with HT29 colon, 106% (inactive); with SNB-75 CNS it was 94.5% (inactive); with SNB-19 CNS, 99% (inactive); in the assay with U251 CNS it was 108% (inactive); with PC-3 prostate, 109% (inactive). The growth in the assay on SK-MEL-5 melanoma is 100% (inactive); with UACC-62 melanoma, 98.5% (inactive); in the assay with LOX IMVI melanoma it was 100% (inactive); with SK-MEL-28 melanoma, 95.3% (inactive); in the assay on SK-MEL-2 melanoma it was 99% (inactive); in the assay on EKVX NSCLC it was 108% (inactive). Moreover, the growth in the assay on SN12C renal was 97% (inactive); in the assay with UO-31 renal, 84% (inactive); in the assay with TK-10 renal, 114% (inactive); in the assay on ACHN renal it was 99.4% (inactive); in the assay on CAKI-1 renal it was 91.5% (inactive); in the assay with A498 renal, 117% (inactive). For the same molecule, the growth is 111% (inactive) with CCRF-CEM leukemia and 99.8% (inactive) in the assay on MOLT-4 leukemia.
Regarding `Cc1ccc(NC(=O)c2sc3nc(C)c(C(=O)c4ccccc4)cc3c2N)cc1`, the growth is 83.1% (inactive) with HCT-15 colon; 102% (inactive) with HT29 colon; 70.7% (inactive) in the assay on SNB-75 CNS; 83.3% (inactive) in the assay with SNB-19 CNS; 88.5% (inactive) in the assay with U251 CNS; 92.2% (inactive) with PC-3 prostate. Besides, the growth with SK-MEL-5 melanoma was 94.1% (inactive); with UACC-62 melanoma, 79.5% (inactive); with LOX IMVI melanoma it was 94.9% (inactive); with SK-MEL-28 melanoma it was 92% (inactive); in the assay on SK-MEL-2 melanoma, 93.8% (inactive); in the assay with EKVX NSCLC, 72.4% (inactive). Moreover, the growth in the assay with SN12C renal was 95.8% (inactive); with UO-31 renal it was 89.4% (inactive); in the assay with TK-10 renal, 99.5% (inactive); with ACHN renal it was 92.8% (inactive); in the assay with CAKI-1 renal, 76.1% (inactive); in the assay with A498 renal, 4.97% (active). The growth with CCRF-CEM leukemia was 94.3% (inactive); with MOLT-4 leukemia it was 104% (inactive).
On to `Cc1cc(N2CCCCC2)nc(NCc2cc(Nc3ccnc4cc(Cl)ccc34)ccc2F)n1`, for which the growth with HCT-15 colon is -55.1% (active); with HT29 colon, -58.4% (active); in the assay on SNB-75 CNS, -37.1% (active); in the assay with SNB-19 CNS, 40.9% (inactive); in the assay on U251 CNS, -90.9% (active); with PC-3 prostate, 17.4% (inactive). Further, the growth was -96.3% (active) in the assay on SK-MEL-5 melanoma; -80.7% (active) in the assay on UACC-62 melanoma; -79.2% (active) with LOX IMVI melanoma; -73.8% (active) in the assay with SK-MEL-28 melanoma; -42.7% (active) in the assay on SK-MEL-2 melanoma; 38.6% (inactive) with EKVX NSCLC. In addition, the growth is -71% (active) with SN12C renal; -46.9% (active) with UO-31 renal; -21.5% (active) with TK-10 renal; -82% (active) in the assay on ACHN renal; 19.1% (inactive) in the assay on CAKI-1 renal; -17.3% (active) with A498 renal. For the same molecule, the values for the growth with CCRF-CEM leukemia and in the assay with MOLT-4 leukemia were -19.2% (active) and -24.8% (active), respectively.
